High-throughput results (PubChem)
TEAD-YAP block: TEAD-YAP interaction inhibition | HEK-TIYL cells, TEAD-Gal4/YAP UAS-luciferase luminescence | inhibition, % at 9.12 µM | 640,000 tested, 1.4% active | AID 1259422; in the data active means inhibition above about 32%
FBW7 act: activators of human E3 ligase FBW7; AID 1259310; AlphaScreen FBW7–phospho-cyclin E peptide binding, activator screen; normalized activity (activation), % at 26.1 µM; 650,000 tested, 0.13% active; in the data active means normalized activity above about 1.9%;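 further: purified mutant Fbw7 with reduced substrate affinity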
Target sequence (Q969H0 whole entry, looked up): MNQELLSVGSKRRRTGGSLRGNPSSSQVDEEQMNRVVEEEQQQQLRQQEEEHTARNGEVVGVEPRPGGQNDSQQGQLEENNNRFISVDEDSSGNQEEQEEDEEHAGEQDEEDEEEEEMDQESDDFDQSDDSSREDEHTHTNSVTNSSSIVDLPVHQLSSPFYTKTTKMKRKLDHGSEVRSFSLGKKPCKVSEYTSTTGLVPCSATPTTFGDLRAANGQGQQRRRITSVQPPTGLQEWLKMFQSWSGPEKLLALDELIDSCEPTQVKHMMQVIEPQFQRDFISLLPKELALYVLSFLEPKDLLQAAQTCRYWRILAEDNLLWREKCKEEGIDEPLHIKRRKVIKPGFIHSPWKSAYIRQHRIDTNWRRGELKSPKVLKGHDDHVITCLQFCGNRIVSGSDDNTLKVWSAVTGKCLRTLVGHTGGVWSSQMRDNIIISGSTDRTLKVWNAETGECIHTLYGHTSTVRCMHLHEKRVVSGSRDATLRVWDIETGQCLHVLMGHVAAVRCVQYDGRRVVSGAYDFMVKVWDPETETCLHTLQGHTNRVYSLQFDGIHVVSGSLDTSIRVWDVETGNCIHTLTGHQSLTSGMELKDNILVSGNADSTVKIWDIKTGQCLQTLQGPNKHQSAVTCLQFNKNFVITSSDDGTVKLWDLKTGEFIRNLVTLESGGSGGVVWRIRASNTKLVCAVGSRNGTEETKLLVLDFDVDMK
MITF inh: human MITF inhibition, primary screen | O75030 | AlphaScreen MITF homodimerization, bead proximity signal | inhibition, % at 2.6 µM | 650,000 tested, 0.91% active | AID 1259374; in the data active means inhibition above about 50%
GPR151 activ: human GPR151 activation | AID 1508602 | PathHunter beta-arrestin GPR151 cells, luminescence | Q8TDV0 | 650,000 tested, 1% active | activation, % at 11.2 µM; in the data active means activation above about 4.9%
GPR151 confirm: confirmation of human GPR151 activators; shares compounds with GPR151 activ; activation, % at 11.2 µM; GPR151 PathHunter beta-arrestin cells, luminescence, 90 min; % of EA-reagent control over plate median; 6,700 tested, under 10 active;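 active means mean percent activation across replicates above the confirmation screen cutoff of 4.91%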
GPR119 ag: counter-screen for GPR151 activators: effect on human GPR119 | shares compounds with GPR151 activ | GPR119 PathHunter beta-arrestin cells, luminescence, 90 min; 0 = compound-well median, 100 = enzyme-acceptor control | activation, % at 11.2 µM | 6,700 tested, 0.3% active | AID 1508611;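 active means mean percent activation in the counterscreen above 29.09%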;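 further: counterscreen on off-target GPR119 to flag nonselective hits from the GPR151 activator screen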
Of the large screens only hits and unclear results are named; the others gave an inactive call (follow-up assays come after a bar, where shown). In the library only some 3.5% were active in any assay of this set; here they are far more common.

COc1cccc2cc3c(=O)n(-c4ccccc4)nc-3oc12	GPR151 activ 10 | GPR151 confirm inactive | GPR119 ag inactive
O=C(NCc1ccccn1)c1cc2c(ccc3ccccc32)oc1=O	GPR151 activ 12 | GPR151 confirm inactive | GPR119 ag inactive
O=c1c2sccc2nc(SCc2cccc([N+](=O)[O-])c2)n1-c1ccccc1	none
NS(=O)(=O)c1ccc(CCNC(=O)CSc2nc3ccsc3c(=O)n2-c2ccc(F)cc2)cc1	none
COc1ccc(NC(=O)CSc2ncn[nH]2)cc1	none
Cc1cc(C)c(NC(=O)CSc2cc(C)[nH]c(=O)n2)c(C)c1	none
CC(=O)c1ccc(Cc2cnc(N)s2)cc1	GPR151 activ 8.9 | GPR151 confirm inactive | GPR119 ag inactive
O=C(N/N=C\C=C\c1ccco1)c1ccc(F)cc1	none
OCCN1CCN(Cc2ccc3c(c2)CN(Cc2c(F)ccc(F)c2F)CCO3)CC1	none
COc1cc(/C=C2/C(=O)NN(c3cccc(C)c3)C2=O)cc([N+](=O)[O-])c1O	none
Nc1c(C(=O)O)[nH]c(=O)[nH]c1=O	GPR151 activ 5.1 | GPR151 confirm inactive | GPR119 ag inactive
Cc1ccc(S(=O)(=O)N/N=C/c2cc(Cl)cc(Cl)c2O)cc1	none
CCOc1ccc(-n2nc(C(=O)Nc3ccc(OC)c(OC)c3)c3ccccc3c2=O)cc1	GPR151 activ 5.6 | GPR151 confirm inactive | GPR119 ag inactive
CCCNC(=O)Cn1cnc2sc(C(=O)NCc3ccco3)c(C)c2c1=O	none
CC(=O)c1cccc(NC(=O)COc2ccccc2[N+](=O)[O-])c1	GPR151 activ 6.2 | GPR151 confirm inactive | GPR119 ag inactive
COCCn1c(SCC(=O)Nc2ccc(C)c(C)c2)nnc1C(C)C	GPR151 activ 8.2 | GPR151 confirm inactive | GPR119 ag inactive
CCN1C(=O)/C(=C/c2ccc(OCc3ccc(C(=O)O)cc3)cc2)NC1=S	GPR151 activ 7.8 | GPR151 confirm inactive | GPR119 ag inactive
COc1ccc(NCN2C(=O)C3CC=CCC3C2=O)cc1 (stereo not given)	none
CN(C)c1c(C(=O)N2CC(=O)Nc3ccccc32)cc([N+](=O)[O-])cc1[N+](=O)[O-]	none
COc1cccc(OC)c1C(=O)Nc1c(C)n(C)n(-c2ccccc2)c1=O	none
C/C(=N\Nc1cc(N2CCOCC2)nc(C)n1)c1cccc([N+](=O)[O-])c1	GPR151 activ 5.2 | GPR151 confirm inactive | GPR119 ag inactive
O=C(NCCO)/C(=C\c1cccc([N+](=O)[O-])c1)NC(=O)c1ccccc1	GPR151 activ 12 | GPR151 confirm inactive | GPR119 ag inactive
CS(=O)(=O)N1CCN(C(=S)NCc2ccc(F)cc2)CC1	none
COc1cc([N+](=O)[O-])cc(/C=C2/C(=O)NC(=O)N(c3cccc(C)c3)C2=O)c1O	GPR151 activ 5.3 | GPR151 confirm inactive | GPR119 ag inactive
COc1cc(=O)n2c(c1C(=O)N1CCCC1)CCN(Cc1cc(C)c(C)cc1C)CC2	GPR151 activ 5.2 | GPR151 confirm inactive | GPR119 ag inactive
Cc1ccc(-c2nnc(N)s2)cc1C	GPR151 activ 5.6 | GPR151 confirm inactive | GPR119 ag inactive
CCCCSc1nc2ccccc2c(=O)n1C	none
CC1=CCC2C(=O)N(Cc3ccccc3)C(=O)C2C1 (stereo not given)	none
COc1ccc2nc(C)[nH]c2c1	GPR151 activ 5.2 | GPR151 confirm inactive | GPR119 ag inactive
C=CCOc1ccc(CNC2CCCC2)cc1OC	GPR151 activ 5.7 | GPR151 confirm inactive | GPR119 ag inactive
O=c1[nH]c2ccc(S(=O)(=O)N3CCN(c4ccccn4)CC3)cc2s1	GPR151 activ 5.1 | GPR151 confirm inactive | GPR119 ag inactive
COC(=O)CCC(=O)Nc1ccccc1NC(=O)CCC(=O)OC	GPR151 activ 5.0 | GPR151 confirm inactive | GPR119 ag inactive
CCN(CC)C(=O)NCc1noc2ccccc12	GPR151 activ 5.3 | GPR151 confirm inactive | GPR119 ag inactive
COc1ccc(/C=N/NC(=O)CNc2ccc3ccccc3c2)cc1OC	GPR151 activ 5.9 | GPR151 confirm inactive | GPR119 ag inactive
CNC(=O)CCCc1nnc2n(CCC(C)C)c(=O)c3sccc3n12	none
Cc1nonc1CN(C)Cc1c(C(=O)N2CCCCCCC2)nc2sccn12	none
COc1ccc(-c2cc(C(F)(F)F)n3nc(C(=O)NCc4cccs4)cc3n2)cc1OC	GPR151 activ 7.2 | GPR151 confirm inactive | GPR119 ag inactive
COc1ccc(C)cc1NC(=O)NCc1ccco1	none
COc1cccc(-c2nc(SCC(=O)O)c3c(=O)n(C)c(=O)n(C)c3n2)c1	GPR151 activ 12 | GPR151 confirm inactive | GPR119 ag inactive
CCOC(=O)c1ccc(NC(=O)CN(c2ccc(F)cc2)S(C)(=O)=O)cc1	none
CC(=O)c1ccc(NC(=S)NCC2CCCO2)cc1 (stereo not given)	GPR151 activ 5.4 | GPR151 confirm inactive | GPR119 ag inactive
O=C(COc1ccc(Cl)cc1Cl)Nc1cccc(NC(=O)c2ccco2)c1	GPR151 activ 11 | GPR151 confirm inactive | GPR119 ag inactive
COCCNc1ccnc2c(-c3ccc(C(=O)NC4CC4)cc3)cnn12	none
Cc1nc(N2CCOCC2)nc2c1CCC2	GPR151 activ 10 | GPR151 confirm inactive | GPR119 ag inactive
CCN1CCN(S(=O)(=O)c2cc(C(=O)Nc3cccc(C)c3)ccc2F)CC1	GPR151 activ 6.1 | GPR151 confirm inactive | GPR119 ag inactive
Cc1sc2ncnc(N/N=C/c3ccncc3)c2c1C	none
Cc1noc(C)c1C(=O)N1CCCC(C(=O)Nc2cccc(-c3cc4ccccc4[nH]3)c2)C1 (stereo not given)	none
CCS(=O)(=O)N1CCN(Cc2ccc(OC)cc2OC)CC1	none
O=C(O)CCCC(=O)N1CCC(N2C(=O)Cc3ccccc32)CC1	GPR151 activ 9.2 | GPR151 confirm inactive | GPR119 ag inactive
C/C(=N\Nc1ccc([N+](=O)[O-])cc1)c1ccc(F)cc1	none
CCCCN(CC)S(=O)(=O)c1ccc(C(=O)Nc2sc3c(c2C(=O)OCC)CCN(C(C)C)C3)cc1	GPR151 activ 5.6 | GPR151 confirm inactive | GPR119 ag inactive
CCOC(=O)c1c(NC(=O)CC)sc2c1CC(C(C)C)OC2 (stereo not given)	none
Cc1ccc(-c2cc(C(F)(F)F)n3nc(C(=O)N4CCCCC4)cc3n2)cc1	none
COC(=O)N/N=C\c1cc(OC)c(O)c(Br)c1Br	none
